Experimental data reported in the supplement of paper PMC3334620.
The full ranking holds about 33,000 sequences; the median of “E-score (-0.5 to 0.5)” is about -8e-05, and the highest 2% start at about 0.23. The sample as a whole holds a higher share of the highest values than the screen did.

Biological target: T1, Nrg2 (UniProt P38082)
T1 sequence: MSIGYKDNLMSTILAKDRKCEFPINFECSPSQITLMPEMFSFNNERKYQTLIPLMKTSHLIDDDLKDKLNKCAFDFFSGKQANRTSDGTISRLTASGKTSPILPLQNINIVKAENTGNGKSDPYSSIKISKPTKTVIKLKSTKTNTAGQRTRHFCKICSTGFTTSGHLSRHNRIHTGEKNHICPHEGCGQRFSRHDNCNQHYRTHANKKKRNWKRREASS
Experiment: PBM E-score (8-mer binding enrichment) (E-score (-0.5 to 0.5)); higher = stronger / more preferred TF binding
Conditions: protein concentration: 100 nM; construct: GST-full length
Outline: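 E-scores (a modified Wilcoxon-Mann-Whitney statistic) were assigned by the Universal PBM Analysis Suite to every ungapped eight-base word pooled with its reverse complement. The input came from universal all-10-mer Agilent arrays made double-stranded by primer extension and probed with GST-tagged yeast transcription factors at about 100-200 nM. Fluorescent anti-GST detected bound protein, and masliner normalised the scans.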

Sequence	PBM E-score
CAAATGCC	-0.0811
ACCCAGGG	0.0967
AGAAACTG	0.0813
ACTTGGAG	-0.108
AGCTACTA	0.0519
GCGCTTCC	-0.0589
CGATTATA	0.138
AAGGGGCG	-0.117
ATAGAAGA	-0.158
AAAGCCCG	-0.147
CGGAGGCA	-0.134
CTGAGACA	0.0347
CCCTGACC	0.3
GGGATCAA	-0.0876
CGGTAGAC	0.0168
CACAGCGC	0.156
ATACGCAG	-0.235
AAATCGCA	0.158
CCATGCAG	0.155
GCCGAGGC	0.177
CCCATGGG	0.323
CAGTGAAA	0.0943
GCATAGTA	0.23
ATAATTAA	0.264
ACAACCAG	0.101

Sequence	PBM E-score
ATGTCCCA	-0.0945
CCGCCTGA	-0.0981
CTTAGTCA	-0.0736
CTCGCTTA	0.132
AGGACTAA	-0.0768
CGACAGCC	0.026
CTTAGTTA	0.0769
AGCGTCGG	-0.0319
AACAATAA	0.26
ACGGACGT	-0.169
CCGCGCGC	0.236
ATCCTTGC	-0.0413
CAGATGCA	-0.158
AGGACAGA	0.0623
GGATCTGA	-0.0992
ATCTGCTC	-0.0264
GGCGCCAA	0.133
CTTGTTAA	0.0818
ACAACATC	-0.042
GAACAAAC	0.323
AGGGTCAA	0.236
AATTCTCC	0.118
CAATACAG	0.125
AGTTTGAA	0.23
AAGGGACG	0.207

Sequence	PBM E-score
AGACCCTA	0.148
AACCCCTG	0.055
GGAACGCA	0.0954
GCTACCCA	-0.152
ACCAGCAA	0.245
TCAAAGAA	-0.123
AAGCAGTA	-0.0813
ATATATGA	0.0746
ATTATCGG	-0.142
TAATCGAA	0.176
ATTTATCA	0.225
ATCAGAAA	-0.042
ATTGAGAG	0.0708
GAGATACC	0.127
CGGGGGAC	-0.242
CCCACAAG	-0.0136
CTATGACA	-0.012
AAGGGCCC	0.347
CAGCAATC	0.0368
AAGGGTCT	0.273
GCCGGATA	0.0712
ACTTGGCC	-0.0839
CTTACCCA	0.0294
CAAGGGTG	0.0522
CGAGCTAC	0.124

Sequence	PBM E-score
CCTACGCA	-0.133
GCCGCCAC	-0.231
GGGCTGCA	0.0573
ATATGGAG	0.147
CTCATCAC	-0.0539
AACTAATA	0.354
AGGGTGCA	0.256
CACCGTGA	-0.113
ATGGAATA	0.235
CAATATAA	0.212
GTTAGGCA	-0.146
ACCATCAC	-0.0188
GAATTCGC	0.141
ACGAATGA	0.156
ATAATAAA	0.224
CATCGCGC	0.0459
AGGCAAGA	-0.0756
GCAAGAAC	0.188
AATATTCC	0.233
ACAATACC	0.291
GGAAATGA	0.25
AGCTGGCG	-0.158
AAACAAAT	0.235
GTATATAC	0.0119
GGTGCCTA	-0.0877

Sequence	PBM E-score
AACTTTGT	0.251
ATTCGAAC	0.155
GTTTGCGA	0.0803
TAATATCA	0.0975
CAGCCAGG	0.0441
CGCGGATA	0.246
ATTGATTG	0.142
AAGGGGTG	-0.00477
ACCCACCC	0.243
AACGAGGC	-0.139
ACCCCCAG	-0.291
CTTATGGC	-0.0261
CATCCAAA	-0.00312
AACGGATA	0.258
AATGAAGT	0.23
CCTGCTGA	0.171
CCCCCTCA	-0.379
AACCGCGA	0.256
AATCGATC	0.0541
GGCATAGA	0.0809
ATTTCGTA	0.0258
ACTCTAGA	-0.0152
GGATTATA	0.24
AGCGGTTG	-0.028
CCATGCAA	0.247

Sequence	PBM E-score
AATGGAAG	0.0112
CTGCGATC	0.0398
AATCGCAC	-0.165
CTGCACGA	0.0401
AGTCTTTC	-0.0294
AAGACGGT	-0.161
CCAGGGTA	0.304
CAAAACCC	0.222
CACAGGGA	0.139
GTGTAGAA	-0.191
ACAGGGTC	0.402
CTCCAACA	0.0834
CTTACTAA	0.0213
AGAATCAG	0.272
ACCTATAA	-0.112
CCCCTTGC	-0.0115
AATATAAT	0.0957
CCAACTAC	0.0973
CAGAGACC	-0.212
CGGCGCGC	0.256
GTACGTCA	-0.102
ACCCGCGG	0.275
AGGGGCAT	0.00378
CCGCGGGC	0.0924
GCTCCCAA	-0.0754

Sequence	PBM E-score
CGAATGAG	0.0496
CAGCTCAC	-0.161
ACAGACAG	0.255
GCTCAAGC	-0.0931
GAATGATA	0.247
CAGGTGGG	-0.0155
CTCGCGAC	0.192
GACAGTAA	0.0902
ACCCTGTG	0.289
GGCTTCTA	-0.075
GATATATC	0.0168
GGGAGAAC	-0.189
GATGAAAA	0.0467
AATTCCCG	-0.0292
GAATGAGA	0.114
ACCTTCTA	-0.0686
GGACAAAA	0.159
CTTAACTA	0.0617
CGGCATTA	0.0976
ATGCCCAT	-0.093
CGCGCGCC	0.211
AGGGACCA	0.35
GCAAGAGA	-0.12
CGAAAACA	0.0723
GGTCTTGA	-0.0327

Sequence	PBM E-score
CAGTATTA	0.244
ACCAAGTG	-0.0903
ATCGAGCA	0.0824
AATCTTAA	0.0405
TAACGTCA	0.0193
GCGACAGA	0.238
AAGAAGGC	-0.197
TAAATATA	0.144
CAACGCGC	0.215
AGTTTCAT	0.274
CTCGATCC	-0.0858
CGTTAAAC	0.0981
GAAAATGA	-0.0055
AAAGGAGG	-0.252
AGCAGTGA	0.234
CATGCGCA	0.164
AATCGCGG	0.162
GTTAGCGA	-0.131
CAAAGCGG	-0.0751
TGACGGAA	-0.00402
AGGGGCCC	0.276
TAATATGA	0.0376
ATCCCCAC	0.247
ATTAATTA	0.117
CCAGACAG	-0.00394

Sequence	PBM E-score
ATCCAACG	-0.165
AGTCGACT	0.243
AATTGGGC	-0.0483
GCAGTGCA	-0.0476
CACCGGGG	-0.413
CAACCGCC	0.0219
ACCCCTGG	0.0828
ACAAGAGA	0.24
ATGAAGTC	-0.0277
ATTAACAA	0.179
CGCCCCAA	0.261
GCATGATA	0.0399
CGCCGGAC	0.0155
GCCGAAAC	-0.0148
TGGGGACA	-0.187
TATCGGAA	0.0162
CAAGGGAA	0.0785
AAGGACCT	0.0061
ATCAAAAG	0.00066
AAACTCTG	0.102
ATCTGCGA	0.0624
AACGGCGA	0.303
CCGCCCAG	-0.0404
TATCCGGA	0.112
AAACAATA	0.261

Sequence	PBM E-score
ACCCTCCC	0.255
AGAATACC	0.191
AAAATCAT	-0.0452
AAGGCGGG	-0.208
CTTGGAAA	0.0285
AAAGTTGG	0.132
TATAAAAA	0.164
GGCAGAAA	0.286
GAGCAAGA	-0.00443
ATCAACCG	0.0105
ATCATTTA	0.0968
GGATAGCA	0.0845
CAGGTAGC	-0.212
ATGGGTCC	0.0519
ACAGGGAA	0.0579
CCCTGACA	0.288
CAGCAACA	0.159
CGAATTAA	0.175
CAACAAAC	0.0713
CACCTCAG	-0.11
ATTGTCGG	0.247
AGCTTTAC	-0.26
ATTAACAC	0.246
ACCCCTTA	0.178
CATTTGAA	0.0105

Sequence	PBM E-score
CGGAACAA	0.122
ACTAGCAT	-0.0422
CTTCAGCC	-0.229
CACTGAGG	-0.124
TCAATGCA	-0.183
AGAACCTC	-0.232
ACGAATTG	0.0986
CGAGCCCC	-0.154
CTTTGTTC	0.0376
ACAGGCTC	-0.159
ATATGATA	0.249
CAGATTAC	-0.0348
TACCCTAA	0.107
ATACAACA	0.246
GTGATGAA	0.0611
GTCAGGGA	0.18
ATGACAAC	0.239
TGACGTAA	-0.175
AGATACTA	0.0761
GGGGTCTA	0.203
AAGTGAGC	-0.0445
TCTCAACA	0.0641
ATGGACCC	0.206
CATTGCAA	-0.00795
GCCGAAAA	0.239

Sequence	PBM E-score
CTATATTC	0.0669
CTATCAAG	0.0817
ACTCCCCA	-0.0321
TAAGGACA	-0.0222
GCCCTTGA	-0.00607
GGGTCCAC	0.301
AGTAGATA	0.249
CATGGTCC	0.0356
TGAATACA	0.0782
CGTCACAA	0.0516
CTGATGAA	0.0121
ACCACACG	-0.034
ACTAGAGT	-0.204
TGACATCA	0.232
CCTAACGA	-0.038
ACGACGTA	-0.166
ACTAGGAA	-0.094
GTAGAGTA	-0.0442
CGGGGGTC	-0.342
ATGCGCAC	0.142
ATTTGTTA	0.113
AAGAATGT	0.107
AGCGCGAG	0.0635
CGCATGCG	0.0387
GACTGAGA	-0.102

Sequence	PBM E-score
ATTCGGTA	0.074
ATGTAGTA	0.154
CCGCGATA	0.117
GGGTTTAC	-0.0342
CCCGATCG	-0.026
CGTTCCGC	-0.00432
CAACCGCA	0.0352
GAGACAAA	-0.091
AACCCCAA	0.147
CAATTCCA	-0.0703
GCAGGGAA	0.238
AAGAGATT	0.00595
ACGCGACC	-0.0575
AGCGCGCG	0.274
AACGAAAT	0.251
ATCTGCGC	0.0656
CAATGGAA	0.131
AAAACGCG	0.285
GCCCTGTA	0.208
ATCAATTG	0.15
CATACTAG	0.248
GTATGACA	-0.0684
AAACTAGG	-0.0197
CGCCAAAA	0.119
CAGGGACC	0.4

Sequence	PBM E-score
ACTATATC	0.182
CTACTATA	0.143
CGGCGCCG	0.25
CGTCTTGC	0.0795
CCCTCATC	-0.0723
CTACTTGC	0.141
TGTTTGAA	-0.00474
CTTGCGCA	0.264
CAACACTA	0.147
ACCCAGGA	-0.227
TACTAATA	0.0648
CATACTAA	0.114
AACAATCT	0.0946
TAATACAA	0.235
CGTCGAAA	0.075
TAGGGATA	0.134
ACATAGAA	0.157
CAATTCGA	-0.135
CATAATTA	0.173
